The values that follow come from PubChem BioAssay AID1259240 (Keith Lab, Institute of Cancer Science, University of …, 2017).

Each structure is given as a SMILES string. Unmarked numbers belong to inactive results. Calls of active or inactive are those of the source. No stated cut-off is given here; in the data, active means fold change mostly below about -2 (no sharp cut-off); inactive means mostly above about -1.8.

A short description of the test: TERT promoter activity modulators, primary screen, cell-based, luciferase reporter, human (AID 1259240). The following applies: A2780 TERT promoter luciferase reporter, 16 h; at 20 µM, fold versus average of vehicle-only wells. (Reporter assays use an easily measured gene product as a stand-in for the process of interest.)
With `Cn1c(=O)c2c(SCC(=O)Nc3ccccc3F)nc(-c3cccs3)nc2n(C)c1=O`, the fold change is 1.46. Turning to `CC(CC(=O)NCCc1c[nH]c2ccccc12)CC1=NS(=O)(=O)c2ccccc2N1` (stereo unspecified), the fold change was -1.46. Still for that read-out and setting: the figure for `Cc1cc(C)nc(SCC(=O)Nc2ccc(S(=O)(=O)Nc3onc(C)c3C)cc2)n1` is 1.02; for `Cc1ccc(-c2cc(C(F)F)n3ncc(C(=O)N4CC(C)OC(C)C4)c3n2)cc1` (stereo unspecified) it is -2.07 (active); for `Cc1ccc2nc(NCc3ccc4c(c3)OCO4)c3nncn3c2c1` it is 1.52. Consider `Cn1c(Cc2ccccc2)nn(CN2CCC3(CC2)OCCO3)c1=S`, for which the fold change is -1.07. For the compound `O=c1[nH]c(-c2ccc3nsnc3c2)nc2ccccc12`, the result was inactive. Consider `CCCc1nnc2n1Nc1nc3ccccc3nc1S2`, for which the fold change was 1.62. Same read-out and setting: the same measure for `O=C(NCc1ccc(Cl)cc1)c1c[nH]n2c(=O)cc(C3CCNCC3)nc12`: -1.87; for `O=C(NC1(C(F)(F)F)NC(=O)N(Cc2ccco2)C1=O)c1ccncc1` (stereo unspecified): -2.35 (active); for `CC(CC(=O)Nc1nccs1)CC1=NS(=O)(=O)c2ccccc2N1` (stereo unspecified): -1.22. Same read-out and setting: the figure for `Cc1ccc(-c2n[nH]c3c2C(c2cccc(O)c2)NC3=O)cc1` (stereo unspecified) is -1.62; for `Cc1cc(C)n(-c2nc3cc(Cl)ccc3nc2Cl)n1` it is 1.03; for `COc1cc(-c2nc3s/c(=C\c4ccccc4Br)c(=O)n3n2)cc(OC)c1OC` it is 1.02. Take `O=c1oc2cc(O)ccc2cc1-c1nnc(Nc2ccccc2)s1`: the compound was called active. On to `COc1cc(OC)c(-c2nc(-c3cccnc3)no2)cc1OC`, for which the fold change is 1.51.
